# Test results reported in PubChem BioAssay AID1578 (Sanford-Burnham Center for Chemical Genomics, 2009).
# The campaign covered roughly 290,000 compounds. About 3,000 (1%) were called active. Rule as the data show it: active = inhibition mostly above about 36% (no sharp cut-off); inactive = mostly below about 34%. The sample as a whole holds a higher share of actives than the screen did.
# Assay: inhibition of NOD1-driven NF-kB reporter – cell-based, luminescence, uHTS, primary screen (AID 1578);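 also: HEK-293T reporter cells stimulated with the NOD1 agonist gamma-tri-DAP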
# Details: NOD1-driven NF-kB luciferase reporter cells, at 4 µM, active compounds read high
row,SMILES,inhibition
1,O=C(c1ccc(Cl)cc1)C1CCCN(Cc2ccc(Oc3ncccn3)cc2)C1 (configuration not stated),19.6% (inactive)
2,CCn1c(O)c(C=Nc2ccccc2)sc1=O,-27.2% (inactive)
3,O=C(CSc1nc(-c2ccccc2)c(-c2ccccc2)[nH]1)Nc1ccc2c(c1)OCO2,-5.7% (inactive)
4,O=C(O)c1cccc(NC(=O)c2cc(NC(=O)c3ccccc3)cc(NC(=O)c3ccccc3)c2)c1,12.6% (inactive)
5,NC(=O)C1(N2CCCCC2)CCN(C(=S)Nc2ccc(S(N)(=O)=O)cc2)CC1,-18.7% (inactive)
6,CC(C)Oc1cccc(C(=O)C2CCCN(Cc3cnn(C(C)C)c3)C2)c1 (configuration not stated),-18.3% (inactive)
7,COc1ccc(-c2nc(N3CCC(C)CC3)[nH]c(=O)c2C#N)cc1,73.1% (active)
8,N#C/C(=C(\O)c1cc(Cl)sc1Cl)c1nc2ccccc2[nH]1,64.5% (active)
9,COc1ccc(/C(C)=N/OC/C(O)=C(\C#N)c2nc3ccccc3[nH]2)cc1OC,5.6% (inactive)
10,O=C(NNC(=S)Nc1ccc(Cl)cc1)c1ccccc1OC(F)F,-11.7% (inactive)
11,O=C(CSc1ncnc2[nH]ncc12)Nc1nc(-c2ccc(F)c(F)c2)cs1,46% (active)
12,Cc1ccc(C(C)C)c(OCC(O)CN2CC(C)OC(C)C2)c1 (configuration not stated),5.4% (inactive)
13,CN(Cc1ccccc1)S(=O)(=O)c1ccc2c(c1)CCC(=O)N2,-21.5% (inactive)
14,COc1ccc(C2/C(=C(/O)c3ccccc3)C(=O)C(=O)N2C)cc1 (configuration not stated),-38.6% (inactive)
15,CCN(CC)S(=O)(=O)c1cccc(C(=O)N[C@H](C(=O)OCC(=O)Nc2ccccc2)C(C)C)c1,-24.7% (inactive)
16,CCOc1ccccc1NC(=O)C(C)CC (configuration not stated),-23.5% (inactive)
17,C/C(=N\N=C(N)N)c1cc(Cl)ccc1Cl,-23.9% (inactive)
18,O=C(Nc1nc2ccccc2s1)c1ccc([N+](=O)[O-])o1,6.5% (inactive)
19,CCOC(=O)C1(Cc2ccccc2C)CCCN(C(=O)c2ccnn2C)C1 (configuration not stated),-17.1% (inactive)
20,C/C(=N\NC(=O)COc1ccc(C(C)(C)C)cc1)c1ccc(-n2ccnc2)cc1,-48% (inactive)
21,CCOc1ccc(CCNC(=O)c2cc3sccc3n2C)cc1OCC,26.3% (inactive)

row,SMILES,inhibition
1,COc1ccc(C(=O)C2CCCN(Cc3ccc4nonc4c3)C2)c(OC)c1 (configuration not stated),-21.3% (inactive)
2,COc1ccc(NC(=O)c2nnn(CC(=O)Nc3ccc4c(c3)OCO4)c2N)c(OC)c1,-46.4% (inactive)
3,CC1=C(C)C(=O)C(CCCCC#CCCCC#CCO)=C(C)C1=O,-6.7% (inactive)
4,CC1(C)CC(=O)c2sc(NC(=O)CCS(=O)(=O)c3ccccc3)nc2C1,71% (active)
5,O=C(N/N=C/c1ccc(-c2ccccc2)o1)c1ccccc1O,-1.6% (inactive)
6,COc1cc(OC)c2cc(C(=O)N[C@H](C(=O)N3CCC[C@H]3C(=O)O)C(C)C)n(C)c2c1,-17.5% (inactive)
7,CCOc1cc(C(=O)Nc2ccc3c(c2)OCO3)ccc1OC(F)F,-17.4% (inactive)
8,O=C(NNC(=O)c1ccccc1OCc1ccccc1Cl)c1csc(N2CCOCC2)n1,96.3% (active)
9,COc1ccc(S(=O)(=O)N2Cc3ccccc3CC2C(=O)N2CCOCC2)cc1 (configuration not stated),3.2% (inactive)
10,Cn1c2c(c(=O)n(C)c1=O)C(CC(=O)Nc1ccccc1)C(=O)N2 (configuration not stated),-23.5% (inactive)
11,Cc1ccc(-n2c(-c3ccncc3)n[nH]c2=S)cc1C,-5.7% (inactive)
12,N#C/C(=C(/O)c1ccc([N+](=O)[O-])cc1)c1nc2ccccc2[nH]1,3.7% (inactive)
13,COc1cc(CN2CCN(CCOCCO)CC2)cc(OC)c1OC,-4.8% (inactive)
14,Cc1csc(NC(=O)c2ccc(N3CCCC3=O)cc2)n1,39.5% (active)
15,CNC(=O)COC(=O)[C@@H](Nc1ccc(S(=O)(=O)N2CCOCC2)cc1[N+](=O)[O-])C(C)C,-8.1% (inactive)
16,CCO[C@H]1OC(C(=O)O)=C[C@@H](c2ccc3c(c2)OCO3)[C@@H]1CCCO,-10.4% (inactive)
17,Cc1cccc(Nc2ncnc(N)c2[N+](=O)[O-])n1,28.6% (inactive)
18,O=C1CCCCN1CCC(=O)N1CCCC(N2CCN(c3ccccc3)CC2)C1 (configuration not stated),-1% (inactive)
19,N/C(=N\NC(=O)c1sccc1OCc1ccc(Cl)cc1Cl)c1ccccn1,-6% (inactive)
20,O=C(Nc1cccc(NC(=O)c2cccs2)c1)c1ccc([N+](=O)[O-])o1,36.9% (active)
21,Cc1ccc(Nc2nc(-c3sc(C)nc3C)cs2)cc1,-5% (inactive)

row,SMILES,inhibition
1,O=C(CSc1nnnn1-c1ccc2c(c1)OCCO2)Nc1nc2c(s1)CCCC2,58.5% (active)
2,Cc1cc(C)nc(N(C#N)Cc2ccccc2C)n1,-6.3% (inactive)
3,Cc1ccccc1C1C(=O)c2ccccc2C1=O,-39.1% (inactive)
4,O=C(Oc1cc(=O)oc2ccccc12)c1ccccc1,-8.5% (inactive)
5,CN1C(=O)N(C)c2ccc(C=O)c3cccc1c23,-32.8% (inactive)
6,C/C(N)=C(/C#N)C(=O)COC(=O)c1cccc(O)c1,-29.6% (inactive)
7,CC(=O)N1N=C2/C(=C/c3ccccc3)CCCC2C1c1ccccc1 (configuration not stated),79.9% (active)
8,CCOc1ccc(C(=O)Nc2nnc(S(=O)(=O)Nc3ccccc3C)s2)cc1,-17.1% (inactive)
9,O=C(Nc1cccc(Cn2cccn2)c1)c1cc2c(s1)CCCC2,34.5% (active)
10,CCCCn1c(=O)[nH]c(=O)c2c1nc(CN1C(=O)c3ccccc3S1(=O)=O)n2CCC,-23.3% (inactive)
11,Cc1ccccc1NC(=O)COC(=O)c1cccnc1,-22.1% (inactive)
12,O=C(NCc1ccccc1)C1CCCN(S(=O)(=O)c2ccc(-n3cnnn3)cc2)C1 (configuration not stated),34.5% (inactive)
13,CC[n+]1c(/C=C2/C=C(C)CC(C)(C)C2)sc2ccc(OC)cc21,77.4% (active)
14,N#CC(C#N)=C(Nc1ccccc1)c1ccccc1,32.8% (active)
15,COC(=O)c1cnn(-c2ccc(Cl)cc2)c1/C=N/NC(N)=S,5.8% (inactive)
16,COC(=O)c1ccccc1C(=O)c1cccc2ccccc12,30.1% (inactive)
17,Cc1cc(C)c(S(=O)(=O)N2CCOCC2)c(C)c1N(C)S(=O)(=O)c1ccccc1,-19.6% (inactive)
18,Cc1ccc(N2C(=O)/C(=C/c3cccnc3)SC2=S)cc1,56.2% (inactive)
19,Cc1cccc(-c2nc3c(c(SCC(N)=O)n2)CCCC3)c1,-10.2% (inactive)
20,Nc1nc(CCl)nc(Nc2ccccc2)n1,36.6% (inactive)
